Laboratory results reported in PubChem BioAssay AID651820 (National Center for Advancing Translational Sciences (NCATS), 2012).
About 12,000 (3.5%) of roughly 340,000 compounds were called active. Where a call stands in place of a potency, no number is given. Inconclusive results (about 18%) are left out. The call rests on the fitted dose curve; in most records, active means well fitted inhibition curve with a large enough effect; inconclusive means small, poorly fitted or top-dose-only effect, or another doubt; inactive means no such curve, though single readings can be large or run the other way. Many of the other results were omitted from the sample, so actives are more common in it than they were.

Experiment: qHTS Assay for Inhibitors of Hepatitis C Virus (HCV)
Conditions: Huh7.5.1 HCVcc-Cre infection, luciferase reporter, 44 h; series mostly up to 41.8 µM
Text: Hepatitis C virus (HCV) infects about 200 million people in the world. Many infected people progress to chronic liver disease including cirrhosis with a risk of developing liver cancer. To date, there is no effective vaccine for hepatitis C. Current therapy based on interferon is only effective in about half of the patients and is associated with significant adverse effects. The fraction of people with HCV who can complete a successful treatment is estimated to be no more than 10 percent. Recent development of direct-acting antivirals against HCV, such as protease and polymerase inhibitors, is promising but still requires combination with peginterferon and ribavirin for maximal efficacy. In addition, these agents are associated with high rate of resistance and many have significant side effects. Due to the lack of a culture system for infectious HCV, the search for new HCV drugs has been greatly hampered. […] High-throughput screening (HTS) with an infectious HCV system would cover the complete spectrum of potentially druggable targets in all stages of HCV lifecycle, and would have more biological relevance than other cell-based assays. Moreover, targeting several key processes in the viral life cycle may not only increase antiviral efficacy; more importantly, it may also reduce the capacity of the virus to develop resistance to the compound. The goal of this project is to identify novel HCV inhibitors as new therapies for hepatitis C, using a highly sensitive and specific assay platform which is based on a HCV infectious cell culture system established in the laboratory and adapted for high-throughput HCV drug screen. NIH Chemical Genomics Center [NCGC] NIH Molecular Libraries Probe Centers Network [MLPCN] MLPCN Grant: MH095511 Assay Submitter (PI): Jake Liang, NIDDK
The assay will start with plating 1,000 cells/well in 3 µL volume and culture for 4 h. Then 23 nL of compounds from the library collection will be added to each well, followed by adding 2.5 µL of HCVcc-Cre virus (~ 0.5 moi) and further cultured for 44 h before the luciferase assay. A volume of 4.5 µL luciferase substrates will be added to each well and the plates will be incubated at room temperature for 15 min. and then read for 15 sec. for the luciferase activity

Compound | Potency | activity change, negative = inhibition
CCCCC(=O)Nc1nc(C)c(-c2csc(Nc3ccc(Cl)cc3)n2)s1 | 8.91 µM (active) | 
N=C(N)SCc1cccc2ccccc12 | 6.31 µM (active) | 
COc1ccc(CNC(=O)C2(CC3CC(c4ccccc4)=NO3)CCN(C(=O)c3cccc(O)c3)CC2)cc1 (stereo unspecified) |  | -11.6% [at 8.37 µM] (inactive)
NC(=O)C1(N2CCCC2)CCN(Cc2ccccc2)CC1 | inactive | 
CCc1ccccc1OCC(=O)Nc1ccc(C)c(S(=O)(=O)N2CCCCCC2)c1 | 3.55 µM (active) | 
CN(CC(=O)Nc1ccc(Cl)c(C(F)(F)F)c1)C(=O)CCC(=O)c1ccccc1 | 11.2 µM (active) | 
CC(CNC(=O)Cn1cnc2c(OCc3ccccc3)ncnc21)c1ccccc1 (stereo unspecified) | inactive | 
C[C@H](CO)N1C[C@H](C)[C@@H](CN(C)C(=O)NC2CCCCC2)Oc2ccc(NC(=O)c3ccncc3)cc2C1=O | inactive | 
Cc1nnc(NC(=O)/C=C/c2ccco2)s1 | inactive | 
COc1ccc(S(=O)(=O)N2CCc3ccccc32)cc1C(=O)Nc1cc(S(C)(=O)=O)ccc1Cl | inactive | 
Cc1cc(Nc2ccccc2)n(CCC#N)n1 | inactive | 
Cc1sc2ncnc(N3CCC(C(=O)Nc4nc5ccc(Cl)cc5s4)CC3)c2c1C | inactive | 
O=C(CSc1nnc(Nc2ccccc2F)s1)NC1CCCC1 | inactive | 
CN(C(=O)c1ccc(NC(=O)Cc2cccc(NC(=O)C3CCN(C(=O)c4ccccc4)CC3)c2)cc1)C1CC1 | 0.562 µM (active) | 
O=C(NNC(=O)C1CCN(c2ncccn2)CC1)c1ccccc1 | inactive | 
CCOc1ccc(S(=O)(=O)N2CCC(C(=O)NCC(=O)Nc3cccc(Cl)c3C)CC2)cc1 | inactive | 
COC(=O)c1ccc(CNC(=O)Cn2cc(C)c(=O)[nH]c2=O)cc1 | inactive | 
O=C(c1ccc2c(c1)N(Cc1ccc(F)cc1)C(=O)c1ccccc1S2(=O)=O)N1CCN(c2ccccn2)CC1 | 25.1 µM (active) | 
CN(c1cccc(NC(=O)c2ccc(CN3CCc4ccccc4C3)cc2)c1)S(C)(=O)=O | 11.2 µM (active) | 
Cc1cc(Oc2ccc(Cl)cc2)nc(SCC(=O)c2ccccc2)n1 | inactive | 
CC(=O)NC(C)c1nc2ccccc2n1Cc1ccccc1F (stereo unspecified) | inactive | 
COC(=O)c1sc(NC(=O)c2ccc(OC)cc2OC)nc1C | inactive | 
CCc1ccc(-n2c(SCc3cc(=O)n4cc(Br)ccc4n3)nc3[nH]ncc3c2=O)cc1 | 10 µM (active) | 
CC(CCN1CCN=C1N(C)C)c1ccccc1 (stereo unspecified) | inactive | 
Cc1noc(C)c1COc1ccc(C(=O)NCCOc2ccccc2)cc1 | inactive | 
Cc1ccc2c(c1)C1CN(C)CCC1N2C(=O)c1ccccc1NS(=O)(=O)c1ccc(F)cc1C (stereo unspecified) | inactive | 

Compound | Potency | activity change, negative = inhibition
CCCn1c(C)cc(-c2csc(NC(=O)CCc3nc4ccccc4c(=O)[nH]3)n2)c1C |  | -6.01% [at 8.37 µM] (inactive)
CCN1CCN(CCNC(=O)c2ccc(/C=C3/Sc4ccccc4N(Cc4cccc(C)c4)C3=O)cc2)CC1 | 8.91 µM (active) | 
CC(C)CC1(C)NC(=O)N(CC(=O)Nc2ccc3c(c2)OCCO3)C1=O (stereo unspecified) | inactive | 
CC(=O)c1ccc(S(=O)(=O)N2CCN(C(=O)/C=C/c3ccc4ccccc4n3)CC2)cc1 | inactive | 
CCCCCNC(=O)Cc1ccc(OC)cc1 | inactive | 
Cc1cccc(NC(=S)N(CCN(C)C)C(C)c2ccco2)c1 (stereo unspecified) | inactive | 
O=S(=O)(Nc1ncnc2sccc12)c1cccc(F)c1 | inactive | 
Cc1ccccc1Nc1nc(N)nc(COC(=O)CCC(=O)c2ccc(F)cc2)n1 | inactive | 
COc1ccc(C(=O)OCC(=O)c2ccc(Cl)s2)c(OC)c1OC | 2.51 µM (active) | 
O=C(CSCC(=O)Nc1cccc([N+](=O)[O-])c1)Nc1ccccc1 | inactive | 
CC1CCCCC1NC(=O)Cn1cnc2c1c(=O)n(C)c(=O)n2C (stereo unspecified) | inactive | 
CS(=O)(=O)c1ccc(C(=O)NNC(=O)c2cccs2)cc1 | inactive | 
O=C(O)Cc1sc(-c2ccccc2)nc1-c1cccs1 | inactive | 
CN(C)S(=O)(=O)c1cccc(NC(=O)COC(=O)/C=C/c2cccs2)c1 | inactive | 
COc1ccccc1NC1=NC(c2ccc(Cl)cc2)N=C(N)N1 (stereo unspecified) | 10 µM (active) | 
CCC1(C)Cc2c(sc3nnn(CC(=O)Nc4ccc(Cl)cc4)c(=O)c23)CO1 (stereo unspecified) | 11.2 µM (active) | 
NC1=NOC(=O)C1C1CCCCC1 (stereo unspecified) | inactive | 
COc1ccccc1N1CCN(c2nc(C)cc(=O)[nH]2)CC1 | inactive | 
COc1ccc(NS(=O)(=O)c2cc(NC(=O)/C=C/c3cc(OC)c(OC)c(OC)c3)ccc2N2CCCCC2)cc1 | inactive | 
O=C(NCC1CCCO1)c1ccc2ccccc2n1 (stereo unspecified) | inactive | 
CC(=O)Nc1ccc(-c2nc3ccccc3o2)cc1 | inactive | 
COc1ccc(CCNC(=O)c2ccccc2-c2ccccc2C(=O)O)cc1OC | inactive | 
Cn1c(=O)[nH]c(=O)c2c1nc(N1CCN(CCO)CC1)n2CCSc1nc2ccccc2s1 | inactive | 
Oc1cc2c(cc1CN1CCN(c3ccccc3)CC1)OCO2 | inactive | 
O=C(c1cccc(S(=O)(=O)N2CCCCCC2)c1)N1CCN(Cc2ccccc2)CC1 | inactive | 
O=C(Nc1ccccc1-c1nnn(CC(=O)N2CCN(c3ccccc3)CC2)n1)c1cccs1 | 12.6 µM (active) | 

Compound | Potency | activity change, negative = inhibition
CCNC(=O)N1c2ccccc2Sc2ccccc21 | inactive | 
CN(CC#CCC(c1ccccc1)c1ccccc1)C(C)(C)C | 10 µM (active) | 
Cc1c(C)n2c(SCC(=O)N3CCCC3)nnc2[nH]c1=O | inactive | 
COc1cccc(CCNC(=O)COc2cccc3c2OC(C)(C)C3)c1 | inactive | 
O=C(Nc1cc2c3c(c1)CC(=O)N3CCC2)c1ccccc1F | inactive | 
Cc1cc(C(=O)COc2ccccc2Cl)c(C)n1C1CC1 | inactive | 
Oc1ccc(Br)cc1/C=N/Nc1ccccn1 | 3.55 µM (active) | 
CN1C(c2ccc(F)cc2)=CS/C1=C(/C#N)c1nnc2n1-c1ccccc1SC2 | inactive | 
CC1CC(=NNC(=O)C2COc3ccccc3O2)CC(C)(C)C1 (stereo unspecified) | inactive | 
Cc1ccccc1NC(=O)Cc1nc(COC(=O)c2cccnc2Cl)cs1 | inactive | 
O=Cc1cn(Cc2ccccc2)nc1-c1cccnc1 | inactive | 
CCN(CC)CCCNC(=O)Cn1cnc2sc(C)c(S(=O)(=O)N3CCN(c4ncccn4)CC3)c2c1=O | inactive | 
COc1ccc(CNCCc2ccc3c(c2)OCO3)c(OC)c1OC | inactive | 
COC(=O)C1=C(C)Nc2ncnn2C1c1cccnc1 (stereo unspecified) | inactive | 
O=C(c1ccccc1)N1CCN(c2ccc([N+](=O)[O-])c(NCc3ccco3)c2)CC1 | 8.91 µM (active) | 
O=C1/C(=C\c2cccnc2)CN(Cc2ccccc2)C/C1=C\c1cccnc1 | 6.31 µM (active) | 
COc1ccc(S(=O)(=O)N(CC(=O)N/N=C/c2ccccc2C(=O)O)c2ccccc2OC)cc1 | inactive | 
N=C1c2ccccc2-c2ccccc21 | inactive | 
COc1ccc(-c2nc(CCNC(=O)c3ccc(Br)o3)cs2)cc1 | 10 µM (active) | 
O=C1C=C(c2cccc(Cl)c2)C[C@@H](c2ccc(F)cc2)C1 | inactive | 
CN(CCc1ccccc1)C(=O)c1cccc(NC(=O)Cc2cccc(NC(=O)C3CCCN(C(=O)CCc4ccccc4)C3)c2)c1 (stereo unspecified) | 0.794 µM (active) | 
CCOC(=O)C1(Cc2cccc(OC)c2)CCN(C(C)CC(C)(C)O)CC1 (stereo unspecified) | inactive | 
COc1ccc(CNC(=O)C(C)n2nc(C)c3c(C)n(-c4ccccc4)nc3c2=O)c(OC)c1 (stereo unspecified) | inactive | 
c1ccc(-c2cc(-c3ccccc3)[nH]n2)cc1 | inactive | 
CC(=O)c1ccc(NC(=O)CSc2nc3ccccc3c(=O)n2CCCN2CCOCC2)cc1 | inactive | 
COc1ccc2nc(NC(=O)c3ccc(Br)s3)sc2c1 | inactive | 

Compound | Potency | activity change, negative = inhibition
CCC(=O)NC(=S)Nc1ccc(NC(=O)c2ccco2)c(Cl)c1 | inactive | 
CN(C(=O)c1cccc(NC(=O)Cc2ccc(NC(=O)C3CCN(C(=O)C4CCCCC4)CC3)cc2)c1)C1CCC1 |  | -11.4% [at 8.37 µM] (inactive)
COc1ccccc1N(CC(=O)Nc1c(C)n(C)n(-c2ccccc2)c1=O)S(=O)(=O)c1ccccc1 | inactive | 
O=C(OCC(=O)N1CCN(C(=O)c2ccco2)CC1)c1c(Cl)cccc1Cl | inactive | 
CC(CN1CCCCC1)OC(=O)c1ccccc1Cl (stereo unspecified) | inactive | 
OCCN1CCN(CCO)C1=S | inactive | 
CCc1ccccc1NC(=O)CN(C)C(=O)c1cc(C2CC2)nn1-c1ccccc1 | inactive | 
CN1C(C(=O)NCC2CC2)CC2Cn3c(nc4ccccc43)C21 (stereo unspecified) | inactive | 
Cc1cc(C(=O)COc2ccc(Br)cc2F)c(C)n1C1CC1 | 22.4 µM (active) | 
O=c1c2c(nc3n1CCCCC3)sc1c(O)cccc12 | inactive | 
CCOc1cc(/C=N/NC(=O)c2cc(-c3ccccc3)nc3ccccc23)ccc1O | inactive | 
O=C(O)CCCc1ccccc1 | inactive | 
COC(=O)[C@H](C)NC(=O)Nc1ccc(OC(F)(F)F)cc1 | inactive | 
Clc1ccc(CN2CCN(/N=C/c3cccnc3)CC2)cc1 | inactive | 
O=C(c1cnccn1)N1CCN(S(=O)(=O)c2cccc(Cl)c2)CC1 | inactive | 
O=C(COC(=O)c1ccc(F)cc1)NCC1COc2ccccc2O1 (stereo unspecified) | inactive | 
COc1cccc(NC(=O)c2ccccc2SC)c1 | inactive | 
CCCCn1c(N)c(N(CC(C)C)C(=O)c2ccc(-n3c(C)ccc3C)cc2)c(=O)[nH]c1=O | inactive | 
COc1cccc(/C=N/Nc2ccc(S(=O)(=O)Nc3ccccc3C(=O)O)cc2[N+](=O)[O-])c1O | inactive | 
Cc1cc(C)cc(NC(=O)C2CCCN(S(=O)(=O)c3ccc4[nH]c(=O)ccc4c3)C2)c1 (stereo unspecified) | inactive | 
Cc1ccc2c(O)c(Cc3ccccc3)c(=O)[nH]c2n1 | inactive | 
c1csc(-c2cn3c(n2)SCC3)c1 | inactive | 
COc1ccccc1/C=N/Nc1nc(C)c(C(C)=O)s1 | inactive | 
